The Inhibition is the share of the control response that was lost under treatment.

In this test the test system is Plasmodium falciparum. The experiment in a line: GSK_TCMDC: Inhibition of Plasmodium falciparum Dd2 in whole red blood cells, using parasite LDH activity as an index of growth. Test compounds present at 2uM. Type of test: functional.
In turn, `COc1cc(C(=O)N2CCOC(CCN3CCC[C@H]3C(=O)Nc3ccccc3)(c3ccc(Cl)c(Cl)c3)C2)cc(OC)c1OC` (stereo partly specified) showed an Inhibition of 88%. `CC(C)C(=O)NC(Nc1ccc([N+](=O)[O-])cc1)C(Cl)(Cl)Cl` (stereo unspecified) registered an Inhibition of 84%. On to `Cc1c(C)c2c(c(C)c1O)CCC(C)(CCC(=O)O)O2` (stereo unspecified), for which the Inhibition stood at 0%. With `Cc1cc2c(cc1C(F)(F)F)N(C(=O)Nc1cnc(OCCN(C)C)c(C(F)(F)F)c1)CC2` the figure was 25%. `COc1ccc(CC2(c3ccc(F)cc3)N=C(N)N(CCCc3ccc(F)c(F)c3)C2=O)cc1.O=C(O)C(F)(F)F` (stereo unspecified): the Inhibition is reported as 98%. `CCc1cn(C)c2c(N3CCCC3=O)cc(C(=O)N[C@@H](Cc3ccccc3)[C@H](O)CNC(C)(C)c3cccc(OC)c3)cc12` returned an Inhibition of 99%. Then `COc1ccccc1CCCN1C(=O)C(c2ccccc2)(c2ccccc2)N=C1N.O=C(O)C(F)(F)F`, with 99%. With `Cc1ccc2nc(N(CCCn3ccnc3)C(=O)C=Cc3cccs3)sc2c1.Cl` the figure was 57%; with `Cc1ccc(NC(=O)c2ccnc(N3CCN(c4ccncc4)CC3)c2)cc1F.O=C(O)C(F)(F)F`, 12%. Then `COc1ccc(Nc2nc(NCc3ccc(-n4ccnc4)cc3)cc(-c3ccc(OC)cc3)n2)cc1`, with 25%; and `O=C(O)C(F)(F)F.OCC1CCN(Cc2ccc(-c3cccc(-c4nc5ccccc5[nH]4)c3)cc2)CC1`, with 6%; and `CC1CCN(c2nc(C(=O)Nc3cccc4c3CCCC4)c(C(C)C)s2)CC1.O=C(O)C(F)(F)F`, with 49%. Turning to `CCn1cc(CN2CCCC(C(=O)Nc3ccc(-c4nc5ccccc5[nH]4)cc3)C2)c(C)n1` (stereo unspecified), the Inhibition is listed as 28%. Then `CC(=O)Nc1ncc(C(=O)Nc2cccc(-c3ccc(-c4nc5cc(C(F)(F)F)ccc5[nH]4)s3)c2)s1`, with 99%. The compound `O=C(/C=C/c1ccc(Cl)c(Cl)c1)NCCCCCN1CCC(NC(=O)NC2CCCCC2)CC1` came in with an Inhibition of 44%. Then `O=C(NC1CCN(c2ccnc3cc(Cl)ccc23)C1)c1ccc(F)cc1.O=C(O)C(F)(F)F` (stereo unspecified), with 97%; and `O=S(=O)(Nc1ccc(CCN2CCC(N3CCCCC3)CC2)cc1)c1cccc(C(F)(F)F)c1`, with 15%. Then `COc1cc2cc(-c3nc4ccccc4[nH]3)c(N)nc2cc1OC.Cl`, with 100%; and `NC1CCN(Cc2cccc(-c3ccc(-c4nc5cc(F)ccc5[nH]4)cc3)c2)C1.O=C(O)C(F)(F)F` (stereo unspecified), with 99%; and `O=C(Nc1nc(-c2ccccn2)cs1)c1ccccc1COc1ccccc1`, with 42%. In turn, `COc1cc(-c2nc(-c3ccccc3)c(-c3ccccc3)[nH]2)cc(OC)c1O` yielded an Inhibition of 90%.

`Fc1cccc(Cl)c1-c1nc(NCCC(c2ccccc2)c2ccccc2)no1` returned an Inhibition of 87%. Then `O=C(/C=C/c1ccc(Cl)c(Cl)c1)NCCCCCN1CCCN(C(=O)Nc2cc(F)cc(F)c2)CC1`, with 1%; and `CC(=O)Nc1cccc(C(=O)Nc2ccc(-c3cccc(-c4nc5cc(C(F)(F)F)ccc5[nH]4)c3)cc2)c1`, with 85%. `Cl.Oc1cccc(Nc2nc(NCC3CCCO3)c3ccccc3n2)c1` (stereo unspecified): the Inhibition stood at 87%.

With `CS(=O)(=O)CCNCc1ccc(-c2ccc3ncnc(Nc4ccc(OCc5ccccc5)c(Cl)c4)c3c2)o1.Cl` [GW574783B], the Inhibition came to 76%. As to `Cl.Clc1ccc(C2CCN(CCCOc3ccc4c(c3)CCNCC4)CC2)cc1`, the Inhibition is 28%.

`COc1cc2ccccc2c(CNCCCCCCNCc2c(OC)c(OC)cc3ccccc23)c1OC.CS(=O)(=O)O` had an Inhibition of 89%.

Regarding `CCCN1CCN(Cc2ccc(C(=O)Nc3ccc(Cl)cc3)cc2)CC1.O=C(O)C(F)(F)F`, the Inhibition is 14%. The compound `O=C(O)C(F)(F)F.Oc1ccc(CN2CCC(NCc3cccc(C(F)(F)F)c3)CC2)cc1` showed an Inhibition of 64%. Then `Cc1noc(C)c1-c1ccc2c(Nc3cccc4c3-c3ccccc3C4=O)c(C(=O)NCc3ccccc3I)cnc2c1`, with 99%; and `Cc1csc(NC(=O)c2cn(-c3ccccc3)nc2-c2cccs2)n1`, with 12%; and `CCc1cn2c3c(cc(C(=O)N[C@@H](Cc4ccccc4)[C@H](O)CNC(C)C)cc13)N(C)S(=O)(=O)C2.O=CO`, with 98%. Take `COc1ccc(CNCc2cccc(-c3cccc(-c4nc5ccccc5[nH]4)c3)c2)cc1.O=C(O)C(F)(F)F`: the Inhibition is 50%.

Turning to `N#Cc1ccc(CN2CCC(Oc3ccc(NC(=O)c4ccco4)cc3Cl)CC2)cc1.O=C(O)C(F)(F)F`, the Inhibition came to 96%. With `O=C(O)C(F)(F)F.O=C1OC2(CN1CC1CCN(Cc3ccc(O)cc3Cl)C1)c1ccccc1-c1ccccc12` (stereo unspecified) the figure was 84%.

These data come from ChEMBL document CHEMBL1157539, “Thousands of chemical starting points for antimalarial lead identification” (Nature, 2010).
